Results: PubChem BioAssay (NCATS)
Activity calls are given as the source filed them. How the calls were made is not given here.
Potency means the concentration at half of the fitted maximal effect.

What follows are compounds tested on HIV-1 nucleocapsid protein NCp7 (binding to TG oligonucleotide) (assay: HIV Nucleocapsid (AID 346;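 further: potency is for inhibitors that block NC binding and lower polarization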)). Settings: HIV-1 NC / fluorescein-TGTGTGTG probe, fluorescence polarization.
In short: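 HIV-1 NC (100 nM) binding to fluorescein-labelled ssDNA TG4xF (10 nM) in Hepes pH 7.5, 250mM NaCl, 1uM ZnCl2, TCEP and 2-mercaptoethanol; compounds pin-transferred, 1 hr room temperature, fluorescence polarization read on CCD imager.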
In the case of `COc1ncc2nc(-c3cn(C)c4ccccc34)c(=O)n(-c3ccccc3)c2n1`, the Potency is reported as > 20 µM (inactive).
`COc1ccc(C(=O)N2CCC3(CC2)CN(c2ccccn2)C3)cc1` was tested, and the Potency was > 20 µM (inactive).
For `O=S(=O)(c1ccccc1)N1CCC[C@@]2(CCN(Cc3cc(C(F)(F)F)cc(C(F)(F)F)c3)C2)C1`, the Potency was > 20 µM (inactive).
In the case of `COc1ccc(-c2nc3cnc(N4CCOCC4)nc3n(C3CC3)c2=O)cc1`, the Potency is reported as > 20 µM (inactive).
`CC(=O)N1CCC[C@@]2(CCN(Cc3ccccc3)C2)C1` was tested, and the Potency was > 20 µM (inactive).
With `CNc1cc(-c2ccccc2C)ncn1` the Potency was > 20 µM (inactive).
With `COc1ccc(CNc2ncnc3ccc(-c4cccc(C#N)c4)cc23)c(OC)c1` the Potency was > 20 µM (inactive).
In the case of `O=C(c1cccc(F)c1)N1CCC2(CC1)CCN(c1ccc(-c3ccccc3)cc1)CC2`, the Potency is reported as > 20 µM (inactive).
For `Cc1noc(C)c1C(=O)N1CCC[C@@]2(CCN(c3ccccc3)C2)C1`, the Potency was > 20 µM (inactive).
With `c1cncc(-c2cncnc2NC2CCNCC2)c1` the Potency was > 20 µM (inactive).
For `COCCn1c(=O)c(-c2ccc(OC)cc2)nc2cnc(OC)nc21`, the Potency was > 20 µM (inactive).
In the case of `CC(=O)N1CCC2(CCCN(C(=O)Nc3cccc(F)c3)C2)CC1`, the Potency is reported as > 20 µM (inactive).
For `N#CCCn1c(=O)cnc2cnc(Nc3ccccc3)nc21`, the Potency was > 20 µM (inactive).
`CC(C)CN1CCCC2(CCN(C(=O)c3cnccn3)CC2)C1` was tested, and the Potency was > 20 µM (inactive).
With `CN(C)c1ncc2nc(-c3ccccc3)c(=O)n(CCC#N)c2n1` the Potency was > 20 µM (inactive).
In the case of `COc1ccc(NC(=O)N2CCCC3(CCN(C(=O)c4cccn4C)CC3)C2)cc1`, the Potency is reported as > 4 µM (inactive).
In the case of `Cc1cnc(CNc2ccnc(-c3ccccc3C)n2)cn1`, the Potency is reported as > 20 µM (inactive).
With `COc1ccc(-n2c(=O)c(-c3ccc(Cl)cc3)nc3cncnc32)cc1` the Potency was > 4 µM (inactive).
For `O=C(Nc1cccc(F)c1)N1CC[C@@]2(CCCN(S(=O)(=O)c3ccccc3)C2)C1`, the Potency was > 20 µM (inactive).
For `O=C(Nc1cccc(F)c1)N1CC2(CCN(C(=O)c3cccc(F)c3)CC2)C1`, the Potency was > 20 µM (inactive).
With `CC(=O)NCCNc1ncnc2ccc(-c3cccc(NS(C)(=O)=O)c3)cc12` the Potency was > 20 µM (inactive).
In the case of `COc1ccccc1-c1nc(NCc2ccccc2)c2ccccc2n1`, the Potency is reported as > 20 µM (inactive).
With `N#CCCn1c(=O)c(-c2ccccc2)nc2cnc(N3CCNCC3)nc21` the Potency was > 20 µM (inactive).
In the case of `CC(C)NC(=O)N1CCC2(CC1)CCN(C(=O)c1ccco1)CC2`, the Potency is reported as > 20 µM (inactive).
For `O=c1c(CCc2ccccc2)nc2cnc(N3CCOCC3)nc2n1-c1ccccc1`, the Potency was > 20 µM (inactive).
`COc1ccccc1CNc1nc(-c2c(C)noc2C)nc2ccccc12` was tested, and the Potency was > 20 µM (inactive).
For `COc1ccc2[nH]cc(CCNc3ccnc(-c4cccc(C#N)c4)n3)c2c1`, the Potency was > 20 µM (inactive).
With `CC(C)CN1CC[C@@]2(CCCN(C(=O)c3cccc(F)c3)C2)C1` the Potency was > 20 µM (inactive).
`COc1ccccc1-c1cncnc1NCc1cccc(C)c1` was tested, and the Potency was > 20 µM (inactive).
In the case of `COc1cccc(Cn2c(=O)c(-c3ccc(F)c(F)c3)nc3cncnc32)c1`, the Potency is reported as > 20 µM (inactive).
With `COc1ncc2nc(CCc3ccccc3)c(=O)n(C3CC3)c2n1` the Potency was > 20 µM (inactive).
In the case of `COCCn1c(=O)c(CCc2ccccc2)nc2cnc(N3CCN(C)CC3)nc21`, the Potency is reported as > 20 µM (inactive).
In the case of `O=C(c1ccco1)N1CCC2(CC1)CN(c1cccc(-c3ccccc3)c1)C2`, the Potency is reported as > 20 µM (inactive).
In the case of `COc1ccc(-n2c(=O)c(-c3ccc(F)cc3)nc3cnc(N4CCOCC4)nc32)cc1`, the Potency is reported as > 20 µM (inactive).
For `Cc1ccccc1-c1cncnc1N(C)Cc1ccco1`, the Potency was > 20 µM (inactive).
With `COc1cccc(Nc2ncc3nc(C)c(=O)n(Cc4cccs4)c3n2)c1` the Potency was > 4 µM (inactive).
With `COc1ccccc1CCn1c(=O)c(-c2cccs2)nc2cncnc21` the Potency was > 20 µM (inactive).
With `O=C(c1csnn1)N1CCC2(CC1)CN(c1ccncc1)C2` the Potency was > 20 µM (inactive).
With `COc1ccccc1CNc1ncncc1-c1ccccc1OC` the Potency was > 20 µM (inactive).
In the case of `COc1ncc2nc(CCc3ccccc3)c(=O)n(CCC#N)c2n1`, the Potency is reported as > 20 µM (inactive).
